Assay outcomes: PubChem, several laboratories
V-ATPase pHluor: yeast V-ATPase proton transport regulation by pHLuorin. S. cerevisiae, pHLuorin cytosolic pH fluorescence. response, % at 10 µM. actives 0.37% (n = 350,000); in the data active means response mostly above about 7.3%, no sharp cut-off; inactive means mostly below about 5.4%; further: actives read high
beta cell repl: MIN6 beta-cell proliferation induction. MIN6 cells proliferation, ATPlite luminescence, 48 h; cells starved in 0.2% serum; 100% = growth in 10% serum. proliferation, % at 10 µM. actives 0.29% (n = 330,000). AID 2380;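 active means compounds whose signal lies at least 3.5 SD above the mean of all wells on their plate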;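 further: 0% = DMSO-treated cells in low-serum medium and 100% = 10% serum control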
HDAC3 inhib: blocks human histone deacetylase 3 | actives 0.15% (n = 320,000) | recombinant HDAC3, fluorogenic peptide/trypsin coupled, fluorescence | inhibition, % at 8.3 µM | O15379; in the data active means inhibition above about 26%, passing the limit was not always enough
Rtt109 Vps75: blocks Candida albicans Rtt109/Vps75 acetyltransferase activity; Q5AAJ8; purified Rtt109/Vps75, ThioGlo CoA-SH fluorescence, 4 h; inhibition, % at 34.9 µM; actives 0.16% (n = 330,000); AID 540336;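 active means inhibition of at least 50% in every replicate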
Target sequence (Q5AAJ8 whole entry, looked up): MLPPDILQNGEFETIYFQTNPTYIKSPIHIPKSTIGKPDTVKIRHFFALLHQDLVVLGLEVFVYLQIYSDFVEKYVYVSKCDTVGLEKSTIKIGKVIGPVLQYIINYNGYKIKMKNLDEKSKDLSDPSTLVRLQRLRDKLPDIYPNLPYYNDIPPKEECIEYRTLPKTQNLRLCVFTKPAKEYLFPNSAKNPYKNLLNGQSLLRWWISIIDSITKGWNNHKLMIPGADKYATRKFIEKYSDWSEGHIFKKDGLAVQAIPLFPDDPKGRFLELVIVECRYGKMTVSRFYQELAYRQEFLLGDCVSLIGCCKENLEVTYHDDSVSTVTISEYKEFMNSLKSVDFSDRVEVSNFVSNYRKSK
DAGLB inh: blocks human DAGLB lipase activity; HEK293T DAGLB membrane lysate, EnzChek fluorogenic substrate; AID 504411; actives 0.059% (n = 340,000); inhibition, % at 5.17 µM; Q8NCG7; in the data active means inhibition above about 34%;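 further: 0% = enzyme with vehicle and 100% = wells lacking enzyme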
DAGLB confirm: DAGLB (human) inhibition, confirmation screen | shares compounds with DAGLB inh | inhibition, % at 5.17 µM | AID 504445 | HEK293T DAGLB membrane lysate, EnzChek fluorogenic substrate | actives 73% (n = 190);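 active means mean inhibition over triplicate wells above a set limit taken from the primary lipase screen, cut at about 34% in these data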;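 further: 0% = DAGLB with DMSO and 100% = wells lacking DAGLB enzyme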
VATPase regulator: regulators of yeast V-ATPase proton transport; shares compounds with V-ATPase pHluor; S. cerevisiae pHLuorin cytosolic pH; response, % at 10 µM; actives 2% (n = 980); in the data active means response above about 24%;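 further: plate controls were vehicle wells for no effect and positive control wells for full effect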
* marks the source's active call; other numbers are inactive results; . = no result given. This is a sample that favours compounds with a hit; in the whole collection about 0.96% have one here.

SMILES	V-ATPase pHluor	beta cell repl	HDAC3 inhib	Rtt109 Vps75	DAGLB inh	DAGLB confirm	others
Cc1c(Cl)cccc1NC(=O)CCCN1C(=O)c2cccnc2C1=O	-3	1	0	1	5	.
O=C(c1cc(O)c(O)c([N+](=O)[O-])c1)c1ccccc1F	-6	4	-4	3	38*	23
CCS(=O)(=O)n1nc(-c2ccc(C)cc2)nc1N	-3	1	-1	3	1	.
COc1cc(C=NNc2ccc(S(=O)(=O)Nc3ccccc3C(=O)O)cc2[N+](=O)[O-])ccc1O	3	0	12	18	39*	50*
CC1CCCN(c2sc(S(C)(=O)=O)nc2S(=O)(=O)c2ccc(Cl)cc2)C1 (stereo not given)	0	-5	2	10	-2	.
COc1ccc(-n2c(=S)[nH]c3cc(C(=O)NCc4ccccc4)ccc3c2=O)c(OC)c1	2	0	-1	-2	-2	.
N#C/C(=C/c1ccc(O)c(O)c1)C(=O)NCc1ccc(Cl)cc1	1	0	6	21	45*	24
COc1cc(/C=N/Nc2ccccc2[N+](=O)[O-])cc(OC)c1O	0	-3	1	2	39*	49*
CCOC(=O)CC(=O)CSc1nnc2c(n1)[nH]c1ccccc12	-3	-1	8	7	2	.	VATPase regulator=-1
COc1cccc(C(=O)NNc2c3ccccc3nc3ccccc23)c1	-1	8	1	2	45*	44*
N#C/C(C(N)=O)=C1/CCc2ccccc2N1	13*	0	0	3	0	.	VATPase regulator=3
Oc1ccccc1N=Nc1nc(-c2ccccc2)c(-c2ccccc2)[nH]1	5	-3	-11	6	38*	52*
COCCNC(=O)C(c1ccc(C)o1)N(Cc1ccc(F)cc1)C(=O)Cn1nnc2ccccc21 (stereo not given)	24*	3	-2	-10	0	.	VATPase regulator=-2
O=C(O)CCc1ccc(-c2ccc(Cl)cc2)o1	-2	0	1	30	1	.
CN(C(=O)COC(=O)c1cc(-c2ccccc2Cl)nc2ccccc12)C1CCS(=O)(=O)C1 (stereo not given)	-7	-1	-1	12	2	.
Cc1ccc(S(=O)(=O)CCC(=O)OCC(=O)N2CCN(c3ccccc3)CC2)cc1	0	10	-2	-13	-3	.
O=C(c1ccc(F)cc1)c1cnc(Nc2ccccc2)s1	2	-4	1	4	-2	.
O=C(CCNC(=O)c1ccccc1)NNC(=O)COc1ccccc1Cl	8.2*	-2	-3	0	4	.	VATPase regulator=0
Cc1ccc(NC(=O)CSc2ccc(-c3ccccn3)nn2)c(C)c1	3	-3	-2	-1	-2	.
COc1ccc(OC)c(NC(=O)CSc2nnc(CNC(=O)c3ccccc3F)o2)c1	-2	-4	2	10	36*	-6
COc1cccc(CN(C)C(=O)c2ccc(NC(=O)CC3SC(N4CCCCC4)=NC3=O)cc2)c1OC (stereo not given)	2	.	.	5	-2	.
O=C(O)c1ccc(N=N/C(=N\Nc2ccc(C(=O)O)cc2)c2ccccc2)cc1	2	-5	0	28	39*	29
O=C(NCc1ccccc1)C(=O)c1cn(CC(=O)N2CCOCC2)c2ccccc12	-2	-5	3	-5	0	.
COc1cc(N=Nc2ccc(Br)cc2)cc(C=O)c1O	-2	.	.	.	38*	28
Cc1cc(C)c(Nc2cc(S(=O)(=O)O)c(N)c3c2C(=O)c2ccccc2C3=O)c(C)c1	-2	.	6	-12	80*	86*
O=C1S/C(=C\c2ccc(O)c([N+](=O)[O-])c2)C(=O)N1c1ccccc1Cl	-2	-6	9	9	36*	45*
CSc1ccc(/C=C(/Sc2nnc(-c3ccccc3)o2)C(=O)O)cc1	0	0	-2	-12	.	.	VATPase regulator=-34
COc1ccc(S(=O)(=O)N2CCOCC2)cc1N=Nc1sc(N)nc1-c1ccccc1	-4	-1	-5	2	56*	92*
COc1ccc(NC(=O)c2ccc(-c3ccc(OC)cc3)s2)cc1	3	-3	2	-6	6	.
O=C(Nc1cccc(S(=O)(=O)N2CCCC2)c1)c1ccc(Cl)nc1	1	-2	3	-7	0	.
